Results reported in PubChem BioAssay (Tox21).
Unmarked numbers belong to inactive results. Inconclusive results are not listed. A call without a number means that no potency is given here. Activity calls are given as the source filed them. Unless noted, calls come from the whole dose curve; as a rule, active = well fitted curve in the direction sought with a large enough effect in the repeat runs; inconclusive = weak or mixed curves; inactive = no such curve, though single readings can be large; an effect the other way counts as inactive or inconclusive.

Experiments:
[1] = qHTS assay to identify small molecule agonists of the sonic hedgehog signaling (Shh) pathway (AID 1259368; calls by dose curve; note: series mostly up to about 92 µM; nearly all actives have a fitted effect of over 15% in size)
Method in brief: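 NIH/3T3-derived 3T3Gli1-Luc cells carrying a stably integrated Gli1 response element–firefly luciferase reporter were plated, left 4 hr at 37 C, then given compounds in DMSO for 24 hr. Luminescence was read 30 min after adding luciferase reagent.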

[2] = qHTS assay to identify small molecule antagonists of the sonic hedgehog signaling (Shh) pathway (AID 1259369; calls by dose curve; note: nearly all actives have a fitted effect of over 45% in size; note: potency is the fitted concentration of half-maximal effect)
Method in brief: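 NIH/3T3-derived 3T3Gli1-Luc cells with stably integrated Gli1-Luc reporter were preincubated 4hr at 37 C, then given compounds in DMSO plus Shh conditioned medium and incubated 24hr. Firefly luciferase luminescence read after 30min reagent at room temperature.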

[3] = target: Estrogen receptor beta (Homo sapiens) (UniProt Q92731); assay: qHTS assay to identify small molecule agonists of the estrogen receptor beta (ER-beta) signaling pathway (AID 1259377; active = well fitted activation curve with a large enough effect in the signal ratio in the repeat runs, not every such curve was filed as active; the % refers to the signal ratio)
Method in brief: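 qHTS in ER-beta-UAS-bla HEK293T cells: 6 hr settling, then 16 hr compound at 37C, then LiveBLAzer substrate 2 h at RT before fluorescence reading.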

[4] = target: Estrogen receptor beta (Homo sapiens) (UniProt Q92731); assay: qHTS assay to identify small molecule antagonists of the estrogen receptor beta (ER-beta) signaling pathway (AID 1259378; active = well fitted inhibition curve with a large enough effect in the signal ratio in the repeat runs, not every such curve was filed as active; the % refers to the signal ratio)
Method in brief: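 Antagonist mode: compounds added to beta-lactamase reporter HEK293T ER-beta-UAS cells stimulated with E2 (1nM final), 16 hr at 37C. LiveBLAzer B/G FRET substrate, 2 hours room temperature, fluorescence read-out.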

[5] = qHTS assay to identify small molecule agonists of the androgen receptor (AR) signaling pathway in the presence of an antagonist - cell viability counter screen (AID 1259379); note: series mostly up to about 92 µM; nearly all actives have a fitted effect of over 25% in size
Method in brief: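 MDA-kb2 human breast carcinoma cells (stable MMTV-luciferase, AR/GR responsive) were seeded 3,000 cells/well, pre-incubated 5 hr at 37C without CO2, then given 3.0uM nilutamide and compounds at 15 concentrations for 16 hr. Viability was read by CellTiter-Fluor fluorescence.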

[6] = qHTS assay to identify small molecule agonists of the estrogen receptor beta (ER-beta) signaling pathway - cell viability counter screen (AID 1259380); note: nearly all actives have a fitted effect of over 30% in size
Method in brief: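 ER-beta-UAS-bla HEK293T cells in medium with 2% charcoal-stripped FBS were preincubated 6 hr at 37C, dosed with compound in DMSO for 16 hr, then after the bla read, CellTiter-Glo was added for 30 min at room temperature; luminescence recorded.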

[7] = qHTS assay to identify small molecule antagonists of the estrogen receptor beta (ER-beta) signaling pathway - cell viability counter screen (AID 1259382);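 note: HEK293T cells carrying ER-beta-UAS-bla reporter stimulated with estradiol; series mostly up to about 92 µM; nearly all actives have a fitted effect of over 55% in size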
Method in brief: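 ER-beta-UAS-bla HEK293T cells (2,000/well, 2% charcoal-stripped FBS) were pre-incubated 6 hr at 37C, then given compound plus 1nM final 17-beta-estradiol for 16 hr. Viability was read in the same wells by CellTiter-Glo luminescence after 30 min at room temperature.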

[8] = qHTS assay to identify small molecule antagonists of the sonic hedgehog signaling (Shh) pathway - cell viability counter screen (AID 1259367); note: nearly all actives have a fitted effect of over 55% in size
Method in brief: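 Using CellTiter-Fluor, viability of Gli1-Luc reporter 3T3 cells is read by fluorescence in the wells used for the Shh luciferase assay. Treatment lasts 23 hr with conditioned medium, then reagent 1 hr at 37C.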

[9] = target: Androgen receptor (Homo sapiens) (UniProt P10275); assay: qHTS assay to identify small molecule agonists of the androgen receptor (AR) signaling pathway in the presence of an antagonist (AID 1259381; calls by dose curve; note: nearly all actives have a fitted effect of over 15% in size)
Method in brief: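 MDA-kb2 human breast carcinoma cells carrying an MMTV-luciferase reporter (AR- and GR-responsive) were treated with compounds at 15 concentrations plus 3.0uM final nilutamide for 16hr at 37C without CO2; luminescence was read after ONE-Glo addition.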

Sequence of Estrogen receptor beta (Homo sapiens) (Q92731 whole entry, looked up): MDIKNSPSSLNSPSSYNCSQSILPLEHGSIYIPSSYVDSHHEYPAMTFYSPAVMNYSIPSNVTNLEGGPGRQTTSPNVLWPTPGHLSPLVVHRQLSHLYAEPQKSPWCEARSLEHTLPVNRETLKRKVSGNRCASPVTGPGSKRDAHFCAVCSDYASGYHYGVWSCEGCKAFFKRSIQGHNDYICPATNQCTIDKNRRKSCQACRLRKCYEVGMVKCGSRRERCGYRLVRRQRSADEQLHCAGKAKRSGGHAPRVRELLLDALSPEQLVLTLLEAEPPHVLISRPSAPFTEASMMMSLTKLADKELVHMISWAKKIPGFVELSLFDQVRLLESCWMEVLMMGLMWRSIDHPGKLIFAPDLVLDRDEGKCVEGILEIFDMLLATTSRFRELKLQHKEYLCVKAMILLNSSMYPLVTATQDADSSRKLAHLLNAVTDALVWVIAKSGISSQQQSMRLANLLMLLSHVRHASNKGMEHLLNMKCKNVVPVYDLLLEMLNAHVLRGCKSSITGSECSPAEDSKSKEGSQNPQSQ
Sequence of Androgen receptor (Homo sapiens) (P10275 whole entry, looked up): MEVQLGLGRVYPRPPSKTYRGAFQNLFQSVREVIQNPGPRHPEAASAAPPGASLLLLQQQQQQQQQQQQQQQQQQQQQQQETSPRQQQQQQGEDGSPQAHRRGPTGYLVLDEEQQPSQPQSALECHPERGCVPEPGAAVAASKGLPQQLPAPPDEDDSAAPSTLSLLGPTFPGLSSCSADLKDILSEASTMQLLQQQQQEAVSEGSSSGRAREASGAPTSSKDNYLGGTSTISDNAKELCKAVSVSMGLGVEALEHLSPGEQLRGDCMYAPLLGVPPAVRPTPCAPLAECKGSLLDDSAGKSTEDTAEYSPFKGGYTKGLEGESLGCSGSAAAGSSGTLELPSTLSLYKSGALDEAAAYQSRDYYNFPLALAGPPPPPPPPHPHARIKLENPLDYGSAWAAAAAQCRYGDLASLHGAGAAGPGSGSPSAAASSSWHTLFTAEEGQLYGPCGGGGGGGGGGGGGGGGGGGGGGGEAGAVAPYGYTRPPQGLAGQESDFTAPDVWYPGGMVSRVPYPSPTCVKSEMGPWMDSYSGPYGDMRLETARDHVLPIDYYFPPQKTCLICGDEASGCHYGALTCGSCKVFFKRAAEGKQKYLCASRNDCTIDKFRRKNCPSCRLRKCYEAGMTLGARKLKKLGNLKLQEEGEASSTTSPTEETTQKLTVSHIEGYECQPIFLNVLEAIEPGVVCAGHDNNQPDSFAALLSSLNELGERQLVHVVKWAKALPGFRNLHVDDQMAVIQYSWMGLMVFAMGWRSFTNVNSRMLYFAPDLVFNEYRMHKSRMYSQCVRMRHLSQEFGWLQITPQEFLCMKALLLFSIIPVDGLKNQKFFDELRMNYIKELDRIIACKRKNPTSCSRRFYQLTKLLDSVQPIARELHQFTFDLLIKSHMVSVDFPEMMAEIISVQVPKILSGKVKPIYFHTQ

Row | Compound | outcome [1] | Potency [2] | Potency [3] | outcome [4] | outcome [5] | Potency [6] | outcome [7] | outcome [8] | outcome [9]
1 | CN(C)CCc1c[nH]c2ccc(C[C@H]3COC(=O)N3)cc12 | inactive | inactive | inactive | inactive | inactive | inactive | inactive |  | 
2 | Cc1nc2ccc(Cl)cc2[nH]1 | inactive |  | inactive |  | inactive | inactive |  | inactive | 
3 | CCCCCCC(O)CO (stereo not drawn) | inactive |  |  |  | inactive | inactive | inactive | inactive | 
4 | C=CC(=O)OCCOCCOCC | inactive |  | inactive | inactive | inactive | inactive |  | inactive | 
5 | Clc1cc(Cl)c(Cl)c(Cl)c1Cl | inactive | inactive | inactive | inactive | inactive |  | inactive | inactive | 
6 | CCCCNCC | inactive | inactive |  |  | inactive |  | inactive | inactive | 
7 | N#CC1(N)CCCCC1 | inactive | inactive | inactive | inactive | inactive | inactive | inactive | inactive | 
8 | CC(CC(=O)Cl)CC(C)(C)C (stereo not drawn) | inactive | inactive | inactive | inactive | inactive | inactive | inactive |  | 
9 | CC(=O)c1c(C)cc(C(C)(C)C)cc1C | inactive | inactive | inactive |  | inactive |  | inactive | inactive | 
10 | CC(C)(C)NCC(O)COc1cccc2c1CCC(=O)N2 (stereo not drawn) | inactive | inactive | inactive |  | inactive | inactive | inactive | inactive | inactive
11 | C=CC(=O)CC | inactive |  | inactive | inactive | inactive | inactive | inactive | inactive | 
12 | C=CCON/C(CCC)=C1\C(=O)CC(C)(C)C(C(=O)OC)=C1O | inactive |  | inactive | inactive | inactive | inactive | inactive | inactive | 
13 | CC(=O)c1ccc2ccc3ccccc3c2c1 | inactive | inactive |  |  | inactive |  | inactive |  | 
14 | C[n+]1ccccc1/C=N/O | inactive | inactive | inactive | inactive | inactive | inactive | inactive | inactive | 
15 | CC(C)(C)C(=O)CCc1ccc(Cl)cc1 | inactive | inactive | inactive |  | inactive |  |  | inactive | 
16 | CCc1ccc(CC)cc1 | inactive | inactive | inactive | inactive | inactive | inactive | inactive | inactive | 
17 | c1coc(Cn2cccc2)c1 | inactive | inactive | inactive | inactive | inactive | inactive | inactive | inactive | 
18 | CC(C)(C)c1ccc(C(=O)CCCCl)cc1 | inactive | inactive | inactive | inactive | inactive |  | inactive | inactive | 
19 | CCCCOCCCC | inactive |  |  |  | inactive |  | inactive | inactive | 
20 | Cc1cc(=O)oc2cc(O[C@@H]3SC[C@@H](O)[C@H](O)[C@H]3O)ccc12 | inactive | inactive | inactive | inactive | inactive | inactive | inactive | inactive | inactive
21 | CCC(C)(C)C | inactive | inactive | inactive | inactive |  | inactive | inactive | inactive | 
22 | CC1(C)C(=O)C(C)(C)C1=O | inactive | inactive |  |  | inactive | inactive |  | inactive | inactive
23 | CCOC(=O)COc1ccc2c(C)c(CCN(CC)CC)c(=O)oc2c1Cl | inactive | inactive |  |  | inactive | inactive | inactive | inactive | 
24 | CC(C)OC(=O)C(C(=O)OC(C)C)=C1SC=CS1 | inactive | 4.73 µM (active) |  |  | inactive |  | inactive | inactive | 
25 | CC(C)C[P+](C)(CC(C)C)CC(C)C | inactive |  |  | inactive | inactive |  | inactive | inactive | 
26 | Cc1cc(C)c(C)c(C)c1 | inactive | inactive |  |  | inactive | inactive | inactive | inactive | 
27 | COc1cc(OC)cc(OC)c1 | inactive | inactive | inactive |  | inactive |  | inactive | inactive | inactive
